From PubChem BioAssay (NCATS)
Inconclusive results are not listed. Where a call stands in place of a potency, no number is given. Active and inactive are the calls of the source. The call rests on the fitted dose curve; in most records, active means well fitted cell-killing curve with a large enough effect; inconclusive means small, poorly fitted or top-dose-only effect; inactive means flat fitted curve, though single readings scatter.

Experiment: Cellular viability qHTS for adrenocortical cancer (ACC) cell line SW-13 (AID 1963989);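 further: cells grown in serum-free medium with ITS supplement; nearly all actives have a fitted effect of over 65% in size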
Settings: SW-13 ACC cells viability, CellTiter-Glo, 48 h; activity (max response): hits give low values
Summary of the method: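 Luminescent ATP read-out (CellTiter-Glo, 20 min at room temperature) measured metabolically competent SW-13 cells after 48 h compound treatment. Final concentrations spanned up to 46 uM; bortezomib served as positive control.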

SMILES	activity (max response)
Oc1c(Br)cc(Br)cc1Br	8.39% (inactive)
CNC(=O)Oc1cccc2ccccc12	-8.24% (inactive)
CC(C)(O)C(Cl)(Cl)Cl	9.4% (inactive)
CCN(CC)C(=O)N[C@@H]1C=C2c3cccc4[nH]cc(c34)C[C@@H]2N(C)C1	5.3% (inactive)
COc1cc(C[C@@H](C)N)c(OC)cc1C	-18.7% (inactive)
NCCc1ccc(O)cc1	4.68% (inactive)

Experiment: Cellular viability qHTS for adrenocortical cancer (ACC) cell line NCI-H295R (AID 1963990); further: nearly all actives have a fitted effect of over 60% in size
Settings: CellTiter-Glo ATP luminescence, 48 h; series mostly up to 46.1 µM
Summary of the method: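 IC50 and maximal efficacy derive from four-parameter logistic modelling of titration curves, with reads scaled between DMSO-only wells (0%) and doxorubicin hydrochloride (100% inhibition). Compounds spanned up to 46 uM over 48 h.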

SMILES	Potency
Oc1c(Br)cc(Br)cc1Br	inactive
CNC(=O)Oc1cccc2ccccc12	inactive
CC(C)(O)C(Cl)(Cl)Cl	inactive
CCN(CC)C(=O)[C@@H]1C=C2c3cccc4[nH]cc(c34)C[C@H]2N(C)C1	inactive
CCN(CC)C(=O)N[C@@H]1C=C2c3cccc4[nH]cc(c34)C[C@@H]2N(C)C1	inactive
COc1cc(C[C@@H](C)N)c(OC)cc1C	inactive
NCCc1ccc(O)cc1	inactive
